For experiment [1], the target named is Cellular tumor antigen p53 (Homo sapiens) (UniProt P04637). Nature of the experiment: Primary qHTS for small molecule compounds that upregulate eGFP-tagged delta133p53alpha (in N-terminal) cells. (AID 2060322). Also: nearly all actives have a fitted effect of over 75% in size. Also: potency is read from the fitted curve at half-maximal effect.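 As to activation: cells pre-induced with doxycycline then dosed without doxycycline; series mostly up to about 56 µM; 0% = DMSO vehicle and 100% = reference activator.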 To be noted: NCI-H358 eGFP-delta133p53alpha fluorescence, 24 h; activation: stronger effect = higher value. The essentials: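 NCI-H358 cells pre-induced 24 h with 10 ng/ml doxycycline for eGFP-delta133p53alpha, plated dox-free and exposed 24 h at 37C to titrated compounds. Fixed, Hoechst-stained; gated GFP peak intensity by laser scanning cytometry, normalized to DMSO (0%) and 57.5 uM 5-azacytidine (100%).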
Cellular tumor antigen p53 (Homo sapiens), sequence (P04637 whole entry, looked up): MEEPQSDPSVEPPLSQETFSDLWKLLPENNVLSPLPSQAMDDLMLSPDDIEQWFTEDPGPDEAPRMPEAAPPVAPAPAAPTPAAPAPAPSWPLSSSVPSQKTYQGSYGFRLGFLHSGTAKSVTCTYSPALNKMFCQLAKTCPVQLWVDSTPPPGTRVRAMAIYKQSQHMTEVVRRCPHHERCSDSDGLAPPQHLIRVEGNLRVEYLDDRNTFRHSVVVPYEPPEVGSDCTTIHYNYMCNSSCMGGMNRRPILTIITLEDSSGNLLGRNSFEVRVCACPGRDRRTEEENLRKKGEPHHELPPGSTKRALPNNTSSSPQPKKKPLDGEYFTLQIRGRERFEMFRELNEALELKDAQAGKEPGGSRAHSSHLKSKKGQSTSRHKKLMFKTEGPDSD

The target of experiment [2] is Aldehyde dehydrogenase, mitochondrial (Homo sapiens) (UniProt P05091). Nature of the experiment: qHTS for Inhibitors of the Aldehyde Dehydrogenase Family (ALDH2) Primary screen (AID 2061308;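 also: plate controls were vehicle for no effect and reference inhibitor for full effect; nearly all actives have a fitted effect of over 55% in size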). (Quantitative high-throughput screening tests each substance at several concentrations.)
The target in experiment [3] is Retinaldehyde dehydrogenase 3 (Homo sapiens) (UniProt P47895). Put plainly: qHTS for Inhibitors of the Aldehyde Dehydrogenase Family (ALDH1A3) Primary screen (AID 2061315).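 Also: plate controls were DMSO vehicle for no effect and reference inhibitor for full effect.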
The nature of experiment [4]: BET inhibitor-based combinations targeting novel dependencies in MECOM-rearranged (r) AML: OCI-AML3 cell line (AID 2202232). Also: nearly all actives have a fitted effect of over 35% in size. Also: potency is read from the fitted curve at half-maximal effect. The conditions noted are these: Potency: OCI-AML3 viability. The essentials: (§1)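 A 48 hr incubation preceded viability reading by CellTiter-Glo, with 15 min room-temperature development. Dose series had 11 points; normalization used DMSO and empty wells; AUC was computed and mean-centered per line as Z-AUC.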

The nature of experiment [5]: BET inhibitor-based combinations targeting novel dependencies in MECOM-rearranged (r) AML: UCSD-AML1 cell line (AID 2202235).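 Also: series mostly up to about 46 µM; plate controls were DMSO vehicle wells for no effect and blank wells for full effect; nearly all actives have a fitted effect of over 40% in size.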 A digest of the protocol:
(§2)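 Each compound is tested in an 11-point concentration series against 500 seeded cells/well for 48 hr. The luminescent viability signal is normalized to DMSO and blank wells, then reduced to AUC and a cell-line-centred Z-AUC.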

Experiment [6] can be described thus: BET inhibitor-based combinations targeting novel dependencies in MECOM-rearranged (r) AML: AML-191 cell line (AID 2202236; also: nearly all actives have a fitted effect of over 35% in size; also: potency is read from the fitted curve at half-maximal effect). A digest of the protocol: as §1
Experiment [7] in a line: BET inhibitor-based combinations targeting novel dependencies in MECOM-rearranged (r) AML: MV-4-11 cell line (AID 2202233). Also: nearly all actives have a fitted effect of over 45% in size. Also: potency is read from the fitted curve at half-maximal effect. The essentials: as §2
Experiment [8] in a line: BET inhibitor-based combinations targeting novel dependencies in MECOM-rearranged (r) AML: HNT-34 cell line (AID 2202234). Also: nearly all actives have a fitted effect of over 35% in size. Also: potency is read from the fitted curve at half-maximal effect. The essentials:
as §2

Experiment [9] can be described thus: BET inhibitor-based combinations targeting novel dependencies in MECOM-rearranged (r) AML: AML-194 cell line (AID 2202237; also: nearly all actives have a fitted effect of over 40% in size; also: potency is read from the fitted curve at half-maximal effect). A digest of the protocol: as §1

Each structure is given as a SMILES string. “And” between values parts separate entries of the source, which are not always exact repeats. Equal entries are not always repeated. Results filed as inconclusive are left out. Values without a mark were called inactive. The source made the active and inactive calls. Calls follow the shape of the dose curve; as a rule, active = well fitted curve in the direction sought with a large enough effect; inconclusive = small, poorly fitted or top-dose-only effect, or another doubt; inactive = no such curve, though single readings can be large; an effect the other way counts as inactive or inconclusive.

On to `Cc1ccccc1-n1c(Cn2cnc3c(N)ncnc32)nc2cccc(C)c2c1=O`, for which the activation in [1] is 46.4% and -16.1%. For the same compound, the Potency entry in experiment [2], in [3], in experiment [5] and in [6] was “inactive” in each case. Besides, in experiment [4], the Potency is 2.95 µM (active).

Regarding `CC1(N2CCC(n3c([C@@H]4CCCNC4)nc4ccccc43)CC2)CCCCCCC1`, in experiment [1], the activation was 44.9% and 4.3%. Further, the Potency entry in [2] and in experiment [3] was “inactive” throughout. The Potency in experiment [7] was 16.6 µM (active); in [8], 20.9 µM (active); in [6] it was 20.9 µM (active); in experiment [9], 26.3 µM (active).

For the compound `C/C=C(\C)C(=O)OC1CC2C(CC=C3CC(OC4CC(OC)C(OC5CC(OC)C(OC6CC(OC)C(OC7CC(OC)C(O)C(C)O7)C(C)O6)C(C)O5)C(C)O4)CCC32C)C2(O)CCC(C(C)=O)C12C` (stereo not given), the activation in experiment [1] was -6.11%. For the same compound, the Potency entry in experiment [2] and in experiment [3] was “inactive” in each case.

For the compound `NC(=O)[C@@H](CC1CC1)[C@@H](CCC(F)(F)F)C(=O)N[C@H]1N=C(c2ccccc2)c2cccc(F)c2NC1=O`, the activation in experiment [1] is -1.79%. Besides, the Potency result in [2], in experiment [3], in experiment [4], in experiment [7], in experiment [8] and in [5] was “inactive” each time. For the same compound, the Potency result in experiment [6] and in [9] was “inactive” throughout.

`c1cncc(OC[C@@H]2CCN2)c1`: in experiment [1], the activation was -4.3%. In experiment [3], the Potency entry was “inactive”.

With `Oc1ccc2c(c1)C13CCCC[C@H]1[C@@H](C2)N(CC1CCC1)CC3`, the activation in experiment [1] was 12.3%. Besides, the Potency result in [2] and in experiment [3] was “inactive” in each case.

Take `CC(C)OC(=O)c1ccnc2cc(C(OCCN3CCCCC3)c3ccccc3Cl)sc12` (stereo not given): the activation in experiment [1] is -11.2%. Also, the Potency result in experiment [3] is “inactive”.

For `CC1=CC2OC3CC(O)[C@](C)([C@@]2(C)C(O)C1=O)[C@]31CO1` (stereo not given in full), the Potency in experiment [1] is 21.3 µM (active). Also, the Potency entry in experiment [2] and in [3] was “inactive” in each case.

These data come from PubChem BioAssay (NCATS).
